Laboratory results published in PubChem BioAssay.

Legend:
[1] = test system: Human papillomavirus type 1a protein E7 (residues 44-93); experiment: small molecules binding HPV E7 44-93 – biochemical, small-molecule microarray, residues 44-93, 635 nm fluorescence, primary screen (AID 1108); conditions: fluorescence 635 nm, higher = more signal;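 also: E7 fragment applied at 1 µg/mL in TBST for 1 h at 4 C; score combines spot fluorescence with its signal to noise ratio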
[2] = hepatitis C replication reporter changes, two-sided – Huh7 cells, luciferase reporter, HCV replication inhibitor project, primary screen (AID 1109); conditions: Huh7 HCV replicon luciferase reporter, 48 h; higher = more signal;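 also: huh7 hepatoma cells harbouring a luciferase neomycin HCV replicon reporter; luciferase luminescence as measure of HCV replicon replication; test concentration not given here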
[3] = target: Left-right determination factor 2 (Homo sapiens) (UniProt O00292); experiment: small molecules binding LEFTY2 protein – biochemical, small-molecule microarray, 635 nm fluorescence scan, primary screen (AID 1110); conditions: higher = more signal
[4] = target: Calmodulin-1 (Homo sapiens) (UniProt P0DP23); experiment: small molecules binding calmodulin-1 with EGTA – biochemical, small-molecule microarray, Cy5-labelled CALM1, profiling panel (AID 1111); conditions: Cy5-CALM1 binding fluorescence, higher = more signal;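 also: labelled calmodulin applied in Tris saline Tween buffer holding calcium plus EGTA and DTT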
[5] = target: Calmodulin-1 (Homo sapiens) (UniProt P0DP23); experiment: small molecules binding Ca-loaded calmodulin-1 – biochemical, small-molecule microarray, Cy5-labelled CALM1, plus calcium, artefact control for SMM control-protein annotation, profiling panel (AID 1112); conditions: Cy5-CALM1 binding fluorescence, higher = more signal;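 also: score merges spot fluorescence with signal to noise from triplicate slides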
[6] = probe aWnt5a binding to arrayed compounds – biochemical, biotinylated probe, 635/667 nm fluorescence, primary screen (AID 1113); conditions: small-molecule microarray, higher = more signal;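 also: score merges 667 nm fluorescence intensity with signal-to-noise per printed feature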
[7] = probe aShh binding to arrayed compounds – biochemical, biotinylated probe, 635/667 nm fluorescence, primary screen (AID 1114); conditions: small-molecule microarray, higher = more signal;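 also: probe is biotin-labelled aShh protein from a stem cell growth factor screen; measures binding of labelled protein to compounds printed on the slide; score merges feature fluorescence at 667 nm with signal-to-noise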
[8] = probe aNog binding to arrayed compounds – biochemical, biotinylated probe, 635/667 nm fluorescence, primary screen (AID 1115); conditions: small-molecule microarray, higher = more signal;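 also: probe is biotinylated aNog protein used at 0.15 µg/mL for 1 h at 4 C; z-score combines 667 nm fluorescence of each spot with its signal to noise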
[9] = target: Torsin-1A-interacting protein 1 (Homo sapiens) (UniProt Q5JTV8); experiment: compound microarray binding of lysate hLAP1 – cell lysate, small-molecule microarray, COS7 lysate, 635/667 nm fluorescence, primary screen (AID 1116); conditions: 635 nm fluorescence, higher = more signal
[10] = target: Alpha-bungarotoxin (Bungarus multicinctus) (UniProt P60615); experiment: compounds binding labelled alpha-BTX control protein – biochemical, small-molecule microarray, Alexa647 label, 635/667 nm fluorescence, artefact control for SMM control protein annotation, profiling panel (AID 1117); conditions: alpha-BTX-A647 binding fluorescence, higher = more signal
Sequence of Alpha-bungarotoxin (Bungarus multicinctus) (P60615 whole entry, looked up): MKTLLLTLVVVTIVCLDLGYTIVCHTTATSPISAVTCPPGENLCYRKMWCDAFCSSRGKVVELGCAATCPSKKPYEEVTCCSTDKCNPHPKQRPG

Sequence of Torsin-1A-interacting protein 1 (Homo sapiens) (Q5JTV8 whole entry, looked up): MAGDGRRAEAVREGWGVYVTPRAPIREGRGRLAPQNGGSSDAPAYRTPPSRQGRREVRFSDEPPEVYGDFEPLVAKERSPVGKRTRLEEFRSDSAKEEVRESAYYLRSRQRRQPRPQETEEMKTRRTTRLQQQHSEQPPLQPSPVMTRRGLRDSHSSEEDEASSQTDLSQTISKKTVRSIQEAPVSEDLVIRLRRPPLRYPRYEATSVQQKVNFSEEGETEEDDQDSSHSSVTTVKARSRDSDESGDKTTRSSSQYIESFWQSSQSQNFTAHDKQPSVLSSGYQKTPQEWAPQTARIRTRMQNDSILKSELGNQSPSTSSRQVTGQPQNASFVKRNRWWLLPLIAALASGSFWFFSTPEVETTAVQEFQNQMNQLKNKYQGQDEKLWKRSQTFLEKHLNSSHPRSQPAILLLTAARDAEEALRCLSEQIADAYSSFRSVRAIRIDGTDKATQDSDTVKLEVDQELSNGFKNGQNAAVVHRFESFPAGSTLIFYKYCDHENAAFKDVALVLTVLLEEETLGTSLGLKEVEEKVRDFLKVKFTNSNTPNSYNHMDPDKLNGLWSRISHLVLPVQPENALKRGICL
Sequence of Left-right determination factor 2 (Homo sapiens) (O00292 whole entry, looked up): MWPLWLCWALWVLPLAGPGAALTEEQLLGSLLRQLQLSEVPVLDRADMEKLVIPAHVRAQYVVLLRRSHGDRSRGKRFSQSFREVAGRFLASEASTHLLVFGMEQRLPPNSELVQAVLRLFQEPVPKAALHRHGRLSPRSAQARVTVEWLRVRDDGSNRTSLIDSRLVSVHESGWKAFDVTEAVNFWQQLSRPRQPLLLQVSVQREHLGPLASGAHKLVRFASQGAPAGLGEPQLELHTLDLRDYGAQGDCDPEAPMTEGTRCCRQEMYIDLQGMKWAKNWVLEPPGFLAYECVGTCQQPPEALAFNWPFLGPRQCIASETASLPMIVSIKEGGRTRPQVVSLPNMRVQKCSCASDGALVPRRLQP

SMILES	composite z-score [1]	z-score [2]	composite z-score [3]	composite z-score [4]	composite z-score [5]	composite z-score [6]	composite z-score [7]	composite z-score [8]	composite z-score [9]	composite z-score [10]
C=C(C(=O)CC[C@@H](OC(=O)c1ccccc1-c1ccccc1C(=O)O)c1cccc(OCCO)c1)C(C)C	-0.635	-3.06	0.706	-0.367	-0.692	-0.129	-0.0396	-0.248	3.26	-0.11
COC(=O)c1c2oc(c1C(=O)OC)C(=O)N[C@H](Cc1ccccc1)Cn1cc(nn1)C1(CCCCC1)NC(=O)N[C@H](CO)CC2	-1.21	0.0733	-0.161	-0.311	-0.0933	-0.105	0.0639	0.0119	0.459	2.39
CN1C(=O)C2C=CC(C(O)c3ccc([N+](=O)[O-])cc3)N(Nc3ccccc3)C2C1=O (stereo not given)	1.41	0.514	-0.258	2.04	0.843	0.0968	1.01	1.53	0.0788	1.44
C=CCNC(=O)[C@@H]1[C@H]2C(=O)O[C@H](c3ccccc3)[C@H](c3ccccc3)N2[C@H](c2ccc(OCCO)cc2)[C@@]12C(=O)Nc1ccc(C#CCNC(N)=O)cc12	1.24	-0.658	-0.463	1.47	0.472	-0.0051	-0.349	-0.361	0.0307	0.782
CCCCCN1CC=CC23O[C@@H]4/C=C\CCCOC(=O)C4[C@H]2C(=O)N(CCO)[C@@H]3C1=O (stereo not given in full)	1.45	0.548	-0.155	-0.173	0.463	-0.13	-0.0709	-0.191	0.162	0.227
COc1ccc([Si](C)(C)[C@H]2[C@H](CCO)O[C@@]3(C(=O)N(Cc4ccccc4)c4ccc(NC(=O)[C@H](C)O)cc43)[C@@H]2C)cc1	1.37	-5.05	0.424	0.362	0.195	0.026	-0.138	0.514	0.795	0.627
CC(C)C[C@@H]1NC(=O)[C@@H]2C[C@H](C(=O)NCCCCCNC(=O)CS)[C@H](c3ccc(O)cc3)N2C1=O	1.37	2.04	0.104	1.18	0.194	-0.12	0.0637	-0.12	0.097	0.136
[N-]=[N+]=Nc1ccccc1C[C@@]1(C(=O)NCc2ccccc2)N=C(c2ccc(OCCCO)cc2)O[C@@H]1c1ccccc1	1.08	-1.76	0.262	1.41	0.313	0.534	0.0326	2.22	1.13	0.39
C=C(C)C1CN([C@H](CO)c2ccccc2)C(=O)/C1=C\c1ccccc1 (stereo not given in full)	-0.165	-1.56	0.241	-0.565	-0.754	-0.144	-0.289	0.172	0.189	-0.173
